Sampled rows, rich in hits. Any-hit rate of the full collection: about 2.1%.
FUS suppressor = qHTS for Suppressors of FUS Proteinopathy: Primary screen using FUS-linked yeast assay; Potency, µM (titrated, usually from 76.6 µM), hits mostly activators; 390,000 tested, 0.24% active; S. cerevisiae FUS-expressing, growth rescue, OD600, 24 h; AID 1347120, 2019;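 also: plate controls were DMSO vehicle for no effect and reference control for full effect; nearly all actives have a fitted effect of over 55% in size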
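FUS-expressing yeast, raffinose-pregrown, induced in 2% galactose minimal medium at OD 0.005; compounds in a dilution series, 24hr at 30C. Growth restoration read as absorbance at 600 nm. CP55940 positive control, DMSO negative.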
aSyn rescue = qHTS of alpha-syn Inhibitors; AID 652106, 2013; Potency, µM (top dose mostly 46.1 µM), for inactives: top-dose growth rescue (activation), actives largely listed as activators; Yeast expressing alpha-synuclein, growth rescue, BacTiter-Glo, 24 h; 370,000 tested, 0.14% active; also: % of control where 0% means no effect; nearly all actives have a fitted effect of over 65% in size
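Galactose-induced alpha-syn yeast (OD600=0.02, raffinose-pregrown) + pinned cpd, 24 hr, 30 deg C; growth by BacTiter-Glo luminescence. Growth restoration scores as activation.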
TDP43 rescue = qHTS of TDP-43 Inhibitors. TDP-43 expressing yeast growth rescue, BacTiter-Glo, 24 h. Potency, µM (series often up to 46.1 µM), without a hit: at the top dose growth rescue (activation), hits mostly activators. 410,000 tested, 1.8% active; also: % of control where 0% means no effect; nearly all actives have a fitted effect of over 50% in size
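Growth rescue of TDP-43-toxic yeast measured as ATP luminescence (BacTiter-Glo). Cells grown to mid-log in raffinose, induced in galactose at OD600=0.02, exposed to compound 24 hr at 30 deg C.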
Abeta rescue = qHTS for compounds that reverse cellular toxicity of Amyloid beta (A-beta) peptide in yeast: Primary Screen; 410,000 tested, 0.063% active; Potency, µM (doses to about 46.1 µM), most hits filed as activators; yeast expressing A-beta42, growth rescue, OD600, 48 h; response scale: 0% DMSO, 100% iron-clioquinol control; also: nearly all actives have a fitted effect of over 55% in size
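Yeast A-beta toxicity model in growth medium with pinned compounds, 48 h at 30 C; growth read as absorbance at 600 nm. Normalized to FeCl3/clioquinol equimolar mix (positive) and DMSO (negative).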
* hit, by the source's call; i = inactive; ? = inconclusive; nt = no result given. Calls follow the shape of the dose curve; as a rule, active = well fitted curve in the direction sought with a large enough effect; inconclusive = small, poorly fitted or top-dose-only effect, or another doubt; inactive = no such curve, though single readings can be large; an effect the other way counts as inactive or inconclusive. Potency is read from the fitted curve at half-maximal effect.

SMILES	FUS suppressor	aSyn rescue	TDP43 rescue	Abeta rescue
CCc1n[nH]c(=S)n1/N=C/C(C)=C\c1ccccc1	i	-1%	27%	i
O=C(NC(=S)NCc1ccncc1)c1ccccc1	i	-9%	7%	i
N/C(=N\OC(=O)CC1CCCCC1)c1cccc(Br)c1	i	-34%	3.2µM*	i
COc1cccc(C(=O)N2CCN(c3nc4cc(C)cc(C)c4cc3C#N)CC2)c1	i	4%	35µM*	i
CN(C)C(=O)CCc1ccc2c3c([nH]c2c1)[C@]1(CCC2CCCC2)[C@@H](C(=O)N2CCOCC2)C[C@H](CC(=O)NCCN2CCOCC2)C(=O)N1CC3	i	-1%	-2%	i
O=C(CSc1nc2ccc(Cl)cc2o1)NCc1ccc2c(c1)OCO2	i	-2%	?	i
O=C(Nc1ccc(Nc2ccccc2)cc1)c1c(Cl)cccc1Cl	i	-23%	11µM*	i
O=C(COc1ccccc1)Nc1nnc(-c2ccccc2Cl)o1	i	8%	0%	i
COc1cc(OC)cc(C(=O)Nc2cccc(-c3cn4ccsc4n3)c2)c1	?	nt	22µM*	i
C=CCN(C)CC#Cc1ccc(C)cc1	i	nt	nt	nt
COc1ccc(/C=c2\[nH]c(=O)/c(=C/c3ccc(OC)c(OC)c3)[nH]c2=O)cc1OC	nt	0%	nt	nt
CN(C(=O)[C@@H](C1CC1)[C@@H](O)c1ccc(Cl)cc1)c1ccccc1	i	nt	nt	nt
COc1cc(OC)cc(C(=O)Nc2ccc(Nc3ccccc3)cc2)c1	25µM*	9%	-18%	i
Fc1ccccc1C1CC(c2ccco2)=Nc2ccccc2S1 (stereo not given)	i	22%	22µM*	i
Cc1cccc(-c2nc(C)c(CCNC(=O)C(=O)Nc3c(C)cc(C)cc3C)s2)c1	i	6%	13%	i
CCOC(=O)C1=C(C)Nc2nc(=S)[nH]n2C1c1ccc(Cl)cc1 (stereo not given)	i	?	22µM*	i
COc1cccc(C(=O)Nc2cc(NC(=O)c3ccco3)ccc2OC)c1	i	1%	?	i
CCC(NC(=O)CCCN1C(=O)COc2ccc(C)cc21)c1ccccc1 (stereo not given)	i	nt	nt	nt
CC(=O)CC[C@H]1CC[C@]2(CCCN(S(=O)(=O)C3CCCCC3)C2)O1	i	nt	nt	nt
S=C(NCCSCc1ccc(Cl)c(Cl)c1)Nc1ccccc1	i	9%	11µM*	i
Cc1ccc2onc(CC(=O)N3CCN(c4ccccc4)CC3)c2c1	i	nt	?	i
CCc1ccccc1N1C(=O)N(Cc2cc(=O)n3ccccc3n2)c2ccccc2S1(=O)=O	32µM*	nt	11µM*	i
C[C@H]1[C@H](N)CC[C@@]23CCCN2C(=O)CCC[C@@H]13	i	nt	nt	nt
CS(=O)(=O)c1ccc(C2=C(c3ccccc3)C(=O)OC2)cc1	i	-6%	23%	i
COCCCNC(=O)C[C@@H]1C(=O)N2CCCC3=C2[C@@]1(C(=O)OC)CCCC3	i	nt	nt	nt
SMILES	FUS suppressor	aSyn rescue	TDP43 rescue	Abeta rescue
Oc1cc2cc(-c3csc(-c4ccc(F)cc4)n3)ccc2[nH]1	nt	-15%	nt	nt
Cc1ccc(-n2ccnc(NCc3cccs3)c2=O)cc1C	i	nt	16µM*	i
COc1cccc(-c2nn3c(-c4ccccn4)nnc3s2)c1	i	-2%	16µM*	i
CCc1ccc(CNC(=O)c2cnc3c(C)cccn3c2=O)cc1	i	nt	16µM*	i
O=C(NCc1ccccc1C(F)(F)F)C1CC(c2ccccc2C(F)(F)F)=NO1 (stereo not given)	i	10%	23%	i
COc1cc(-c2cc(OC)c3c(C)oc(C)c3c(=O)c2)ccc1OC(=O)c1ccccc1F	i	nt	?	i
O=C(Nc1cccn(Cc2c(Cl)cccc2Cl)c1=O)c1ccccc1Cl	i	-11%	4µM*	i
CCSC1=NCCN1C(=O)Cc1ccc(-c2ccccc2)cc1	i	5%	14µM*	i
CN(/N=C/c1ccc([N+](=O)[O-])o1)c1ccccc1	i	6%	14µM*	i
COC[C@H]1CCCN1c1ccc2c(c1)O[C@H]1CCN(C1)S2(=O)=O	i	nt	nt	nt
Cc1ccc(C(=O)O/N=C(\N)c2ccccn2)cc1C	i	-17%	10µM*	i
Cc1cccc2sc(N(Cc3cccnc3)C(=O)C3CCCCC3)nc12	i	nt	3.5µM*	i
COC(=O)c1cc(NC(=O)Cn2ncc3c2-c2ccccc2OC3)cc(C(=O)OC)c1	i	nt	-1%	i
Cc1ccc(Sc2ccc(NC(=O)CCl)cc2)c(C)c1	i	16%	11µM*	?
Cc1ccc(-c2csc3ncn(Cc4ccc(C(=O)O)cc4)c(=O)c23)cc1C	i	?	20µM*	i
O=C(CCl)Nc1ccccc1Sc1ccc(Cl)cc1	i	nt	11µM*	i
CCc1ccccc1NC(=O)c1cnn(-c2ccccc2)c1C	i	-37%	14µM*	i
O=C(Cn1c(=O)c2cccn2c2cccnc21)NCCCN1CCN(c2ccccc2)CC1	i	nt	nt	nt
O=C1CCC[C@H]2C[C@H](NCc3ccccc3Cl)CC[C@]23CCCN13	i	nt	nt	nt
Cc1cc(C)nc(N(C#N)CCOc2ccccc2)n1	i	?	13µM*	i
O=C1CC(c2cccc(Cl)c2)c2cc3c(cc2N1)CCC3 (stereo not given)	i	4µM*	-1%	i
NNC(=O)c1ccc(CSc2cccc3cccnc23)cc1	i	-2%	3%	i
O=C(CNc1ccccc1-c1ccccc1)NCc1ccccc1	nt	6%	20µM*	i
CCCc1cc(=O)[nH]c(Nc2cc(Cl)cc(Cl)c2)n1	i	nt	13%	i
O=C(NCc1cccc2ccccc12)c1cccs1	i	3%	13µM*	i
N#Cc1cn(CCOc2ccccc2F)c2ccccc12	i	?	?	?
CC(=O)N1CCc2c(sc3c2c(=O)n(-c2cccc(Cl)c2)c(=O)n3Cc2ccc(F)cc2Cl)C1	i	nt	11µM*	i
Cc1ccc(N=Nc2ccc(O)c3ncccc23)cc1	i	?	19%	?
COc1ccc(-c2nc(Cn3c(SCc4cccc(F)c4)nc4cccnc43)c(C)o2)cc1	?	nt	20µM*	i

Source: PubChem (National Center for Advancing Translational Sciences (NCATS))
